# Screening data from PubChem.
# Tau fibril ThT = blocks human tau fibril formation measured by thioflavin T; Potency, µM (series often up to 57.4 µM), for the others: at the top dose activity, negative = inhibition, most hits filed as inhibitors; recombinant tau K18 P301L, heparin-induced fibrillization, ThT fluorescence; 2.1% of 270,000 active; note: potency is the fitted concentration of half-maximal effect; nearly all actives have a fitted effect of over 55% in size
# Target sequence (P10636 561-689 P618L limits assumed): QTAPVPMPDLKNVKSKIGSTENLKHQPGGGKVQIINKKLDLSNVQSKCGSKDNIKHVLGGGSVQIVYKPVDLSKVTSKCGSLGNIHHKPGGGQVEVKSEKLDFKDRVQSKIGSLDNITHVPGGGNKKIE
#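 In this qHTS, human K18 P301L tau is incubated with compound and heparin for 6 hr at 37 C, and Thioflavin T fluorescence then reports fibril load.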
# Tau fibril FP = inhibitors of human tau fibril formation; K18 P301L tau heparin fibrillization, Alexa594 FP, 6 h; AID 1468; Potency, µM (series often up to 57.7 µM), for the others: at the highest dose activity, negative = inhibition, actives largely listed as inhibitors; 0.39% of 280,000 active; note: potency is the fitted concentration of half-maximal effect; nearly all actives have a fitted effect of over 55% in size
#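 Heparin (20 uM) drove fibril formation of recombinant tau K18 P301L, 15 uM unlabeled with 0.24 uM Alexa 594 label, for 6 hr at 37 C in 100 mM sodium acetate pH 7. Fluorescence polarization (555/632 nm) read 1 hr after 30 uM ThT.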
# PNC inhibitor = perinucleolar compartment assembly inhibition; PC3M PTB-GFP, PNC prevalence imaging, 16 h; stronger effect = lower value; activity change (PNC), negative = inhibition, % at 10 µM; 3.1% of 140,000 active;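 active = readout at or below -70, meaning at least 70% loss of cells showing the perinucleolar compartment, a nuclear body marking cancer cells; inconclusive = readout between -30 and a set limit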;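 note: plate controls were DMSO wells for no effect and camptothecin positive control wells for full effect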
#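 Read-out is percentage of cells bearing a perinucleolar compartment, from automated 20x imaging of fixed, Hoechst-stained PC3M PTB-GFP cells. Cells were seeded 4 h, then exposed 16 h to compound (23 nl of library stock) in duplicate plates.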
# TRb-SRC2 inh = TRbeta-SRC2 interaction inhibition; TRbeta-SRC2 peptide binding, fluorescence polarization; receptor liganded with 1 µM T3; Potency, µM (titrated, usually from 106 µM), without a hit: at the highest dose activity change, negative = inhibition, most hits filed as inhibitors; 0.065% of 280,000 active;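 note: potency is the fitted concentration of half-maximal effect; plate controls were bound peptide for no effect and peptide without receptor for full effect; nearly all actives have a fitted effect of over 50% in size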
#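 Assay buffer: 20 mM Tris-HCl, 100 mM NaCl, 10% glycerol, 1 mM EDTA, 0.01% NP-40, 1 mM DTT, 1 uM T3, 5% DMSO; TRb LBD 0.6 uM, Texas Red SRC2 20 nM; FP after 5 hr.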
# TR SRC2 fluor cs = Texas Red fluorescence interference in TRb-SRC2 counter-screen; 0.29% of 280,000 active; TRb/SRC2 Texas Red total fluorescence interference; Potency, µM (top dose mostly 106 µM), without a hit: at the top dose fluorescence change, negative = quenching; active = well fitted curve in either direction with a large enough effect; inconclusive = small, poorly fitted or top-dose-only effect; note: potency is the fitted concentration of half-maximal effect
#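 Human TRb ligand-binding domain at 0.6 uM with 20 nM Texas Red SRC2 peptide in Tris buffer containing 1 uM T3 and 5% DMSO, incubated with compound 5 h at ambient temperature. Total fluorescence (555/632 nm) calculated as parallel + 2 × perpendicular.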
# Tau fluor cs = counter-screen for tau fibril formation inhibitors; tau K18 P301L (four-repeat tau fragment) Alexa594 fluorescence, heparin fibrillization; Potency, µM (top dose mostly 57.7 µM), inactives show top-dose activity change, negative = decrease; 0.93% of 280,000 active; AID 1463; note: potency is the fitted concentration of half-maximal effect; nearly all actives have a fitted effect of over 55% in size
#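 Human K18 P301L tau (15 uM unlabeled plus 0.24 uM Alexa 594-labeled, final) in 100 mM sodium acetate pH 7 was mixed with compound and 20 uM heparin and incubated 6 hr at 37 C.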
# Starred values were filed as active, the others as inactive; u = inconclusive; x = no result given; [ ] = remark or other dose. In the library only some 4.6% were active in any assay of this set; here they are far more common. Unless noted, calls come from the whole dose curve; as a rule, active = well fitted curve in the direction sought with a large enough effect; inconclusive = small, poorly fitted or top-dose-only effect, or another doubt; inactive = no such curve, though single readings can be large; an effect the other way counts as inactive or inconclusive. Unless noted, % is set by controls: 0 for no effect and ±100 for the full control effect.
SMILES,Tau fibril ThT,Tau fibril FP,PNC inhibitor,TRb-SRC2 inh,TR SRC2 fluor cs,Tau fluor cs
CCCC(=O)C1=C(c2ccccc2)C(C#N)(C#N)C(C#N)=C1N,28.2µM*,u,0.7,u,19.0%,u
O=Cc1cn(CC(O)CN2CCCCC2)c2ccccc12 (stereo not given),0.0%,8.4%,x,-1.0%,1.3%,1.1%
Cc1noc(C)c1CSc1nnc(-c2ccncc2)n1-c1cccc(Cl)c1C,-9.0%,-2.3%,-6.3,-1.0%,2.2%,-5.4%
COc1cccc(-c2nc(NCC3CCCO3)c3ccccc3n2)c1O (stereo not given),u,19.2%,27.6,4.3%,-7.8%,20µM*[quencher]
NC(=O)c1sc2nc(-c3ccco3)ccc2c1N,6.31µM*,0.3%,-2.5,-8.5%,-22.5%,u
CCCCC1=CC2=C(OC(C)=O)C(=O)C(C)(OC(=O)C3CCCC3)C(=O)C2=CO1 (stereo not given),28.2µM*,u,x,8.4%,-1.1%,u
O=C(COc1cccnc1[N+](=O)[O-])c1ccc(Cl)s1,5.01µM*,10µM*,x,-19.1%,-15.9%,u
O=C(O)CC/C(=C\c1ccc(Cl)c([N+](=O)[O-])c1)c1nc2ccccc2s1,11.5%,9.5%,37.3,7.1%,-1.2%,10.4%
CC(NS(=O)(=O)c1ccc(Br)cc1)C(=O)NCc1ccco1 (stereo not given),u,-7.6%,x,-1.8%,-3.1%,-9.3%
Cc1ccccc1NC(=O)/C(=C\c1cccs1)NC(=O)c1ccccc1,-3.5%,2.1%,49.4,-0.8%,-1.6%,-2.5%
COc1ccc(C2C3=C(CCCC3=O)Nc3nc(C(F)(F)F)nn32)cc1OC (stereo not given),-13.1%,8.0%,-23.4,-26.7%,1.2%,-7.9%
O=C(c1cccc(S(=O)(=O)Nc2cccc(C(F)(F)F)c2)c1)N1CCOCC1,-0.8%,0.0%,x,2.5%,-1.5%,-5.3%
CC(Sc1nnc(NC2CCCCC2)s1)C(=O)Nc1ccc2c(c1)C(=O)c1ccccc1C2=O (stereo not given),u,14.3%,-27.2,8.5%,-0.7%,15.8µM*[quencher]
CNC[C@H](O)c1cccc(O)c1,-11.4%,-4.2%,10.9,1.5%,-0.8%,-13.8%
O=c1c2ccccc2c(-c2ccc(O)cc2)nn1-c1cccc(C(F)(F)F)c1,2.4%,u,-85.4*,12.3%,0.4%,u
COC(=O)CCC(=O)OC1(C)C(=O)C2=CN(CCCOC(C)C)C(c3ccc(OC)cc3)=CC2=C(Br)C1=O (stereo not given),15.8µM*,u,x,5.4%,8.9%,-15.7%
COCCn1nnnc1C(c1cc2cc(C)ccc2[nH]c1=O)N1CCCCCC1 (stereo not given),u,u,30.5,-4.4%,-2.4%,-17.1%
N#C/C(=C\c1cccs1)C(=O)N1CCOCC1,-8.2%,3.2%,x,-2.5%,-0.4%,-3.3%
CCCCCCc1nc2ccccc2c(=O)n1NC(=O)c1c(O)c2c(n(CC(C)C)c1=O)CCCC2,1.8%,-12.0%,u,6.5%,2.2%,-4.0%
COC1=C/C(=C/c2c(O)c(C#N)c3ccccn23)C=CC1=O,14.1µM*,-11.4%,x,0.4%,0.6%,-21.2%
COc1cc(OC)cc(C(=O)Nc2ccc(S(=O)(=O)Nc3onc(C)c3C)cc2)c1,u,-2.1%,x,3.1%,-1.1%,-29.6%
Cc1cc(C)c2cc(C#N)c(NCCCNC(=O)CCC(=O)O)nc2c1,-3.7%,7.1%,-87.2*,4.0%,0.8%,1.4%
COCCCNCCCOc1ccc(C(C)(C)c2ccccc2)cc1,-9.2%,-1.8%,-107.4*,-0.2%,-2.5%,-8.6%
CCOC(=O)c1cc(CC)sc1NC(=O)c1cc([N+](=O)[O-])ccc1N1CCOCC1,-13.6%,8.6%,-83.9*,-14.5%,-1.7%,-13.9%
O=C1N=c2ccccc2=C1c1sc(NS(=O)(=O)Cc2ccccc2)nc1O,7.94µM*,5.5%,x,2.9%,-7.0%,-19.6%
CN(C(=O)C1CCCN(c2ncnc3c2nc2n3CCCCC2)C1)c1ccccc1F (stereo not given),-3.1%,3.9%,x,2.1%,-16.1%,-2.3%
